Laboratory results as given in the supplement of paper PMC10849652.
Of roughly 7,900 targets only a part is listed; those with a hit were picked by preference. About 0.6% of all pairs of compound and target were hits. A number with no mark means an inactive call.

Tests used:
Test in all cases: log2 fold change, soluble protein after heating vs DMSO (PISA); higher = thermal stabilisation; K562 cells, 10 uM, 30 min; active = over 0.2 and 3.5 SD of the protein, either way, in both replicates (recomputed)
[1] = compound: Cc1ccc(NC(=O)c2ccc(CN3CC[C@H](N(C)C)C3)c(C(F)(F)F)c2)cc1Nc1nccc(-c2cncnc2)n1 [bafetinib]
In short: (§1)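 Thermal stability values are relative to control samples and come from duplicates. They are expressed as log2 fold changes. For measurement, K562 cells (2×10^6 cells/mL) received 10 μM compound for 30 min, and aliquots were heated for 3 min over 48°C-58°C, pooled, and extracted at 4°C in PBS with 0.5% NP-40. Soluble protein, the supernatant after 21,000xg for 90 min, was quantified by TMTpro 16plex LC-MS/MS with equalised channel sums.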

[2] = compound: Cc1cccc(CC(=O)N2CCc3c2ccc(-c2cn(C)c4ncnc(N)c24)c3F)n1
In short: as §1

[3] = compound: Cc1cn(-c2cc(NC(=O)c3ccc(C)c(Nc4nccc(-c5cccnc5)n4)c3)cc(C(F)(F)F)c2)cn1 [nilotinib]
In short: as §1

[4] = compound: Cc1nc(Nc2n[nH]c3c2CN(C(=O)N[C@H](CN(C)C)c2ccccc2)C3(C)C)c2sccc2n1
In short: as §1

[5] = compound: Cc1nc(Nc2ncc(C(=O)Nc3c(C)cccc3Cl)s2)cc(N2CCN(CCO)CC2)n1 [dasatinib]
In short: as §1

[6] = compound: Cc1ncc(-c2ccnc(Nc3ccc(S(C)(=O)=O)cc3)n2)n1C(C)C
In short: as §1

[7] = compound: Cn1cc(-c2ccc3c(c2)CCN3C(=O)Cc2cccc(C(F)(F)F)c2)c2c(N)ncnc21
In short: as §1

[8] = compound: Cn1cc(-c2ccc3nnc(C(F)(F)c4ccc5ncccc5c4)n3n2)cn1
In short: as §1

[9] = compound: Cn1cncc1[C@@](N)(c1ccc(Cl)cc1)c1ccc2c(c1)c(-c1cccc(Cl)c1)cc(=O)n2C [tipifarnib]
In short: as §1

[10] = compound: FC(F)(F)c1ccc(/C=C/c2nc(COc3ccc(CCCCn4ccnn4)cc3)co2)cc1 [mubritinib]
In short: as §1

UniProt Q8N128, sequence (Q8N128 whole entry, looked up): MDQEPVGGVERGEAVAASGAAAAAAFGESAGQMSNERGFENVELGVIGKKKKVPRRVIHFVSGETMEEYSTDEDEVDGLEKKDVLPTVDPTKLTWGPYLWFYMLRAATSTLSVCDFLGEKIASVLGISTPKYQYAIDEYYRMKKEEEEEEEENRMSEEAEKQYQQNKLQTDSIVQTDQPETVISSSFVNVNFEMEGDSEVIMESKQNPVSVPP
UniProt Q9H773, sequence (Q9H773 whole entry, looked up): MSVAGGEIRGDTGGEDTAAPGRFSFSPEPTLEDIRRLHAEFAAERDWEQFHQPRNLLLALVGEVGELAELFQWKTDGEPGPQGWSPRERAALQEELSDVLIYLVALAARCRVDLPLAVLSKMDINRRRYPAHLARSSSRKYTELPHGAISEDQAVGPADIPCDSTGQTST
UniProt Q13011, sequence (Q13011 whole entry, looked up): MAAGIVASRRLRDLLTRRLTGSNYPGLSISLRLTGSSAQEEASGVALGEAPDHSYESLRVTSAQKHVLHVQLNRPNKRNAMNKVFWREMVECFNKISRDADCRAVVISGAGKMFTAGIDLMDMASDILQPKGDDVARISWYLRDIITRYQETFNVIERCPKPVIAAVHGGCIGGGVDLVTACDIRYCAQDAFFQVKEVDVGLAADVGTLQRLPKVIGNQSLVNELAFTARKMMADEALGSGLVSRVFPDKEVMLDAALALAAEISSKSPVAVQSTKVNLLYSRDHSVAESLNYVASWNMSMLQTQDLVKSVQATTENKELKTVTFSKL
UniProt P10619, sequence (P10619 whole entry, looked up): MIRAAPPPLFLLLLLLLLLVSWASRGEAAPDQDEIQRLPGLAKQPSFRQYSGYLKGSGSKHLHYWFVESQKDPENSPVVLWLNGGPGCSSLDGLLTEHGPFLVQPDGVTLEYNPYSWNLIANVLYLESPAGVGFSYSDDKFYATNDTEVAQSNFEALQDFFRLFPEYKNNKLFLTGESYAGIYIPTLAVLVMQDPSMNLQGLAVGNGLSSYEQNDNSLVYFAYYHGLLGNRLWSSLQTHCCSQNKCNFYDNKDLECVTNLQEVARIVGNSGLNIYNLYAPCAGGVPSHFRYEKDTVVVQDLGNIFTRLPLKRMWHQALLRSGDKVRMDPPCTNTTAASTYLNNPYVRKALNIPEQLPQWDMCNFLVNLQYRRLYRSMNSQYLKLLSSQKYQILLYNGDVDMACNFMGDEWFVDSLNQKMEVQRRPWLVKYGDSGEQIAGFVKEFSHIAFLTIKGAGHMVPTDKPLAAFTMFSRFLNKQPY
UniProt Q96E09, sequence (Q96E09 whole entry, looked up): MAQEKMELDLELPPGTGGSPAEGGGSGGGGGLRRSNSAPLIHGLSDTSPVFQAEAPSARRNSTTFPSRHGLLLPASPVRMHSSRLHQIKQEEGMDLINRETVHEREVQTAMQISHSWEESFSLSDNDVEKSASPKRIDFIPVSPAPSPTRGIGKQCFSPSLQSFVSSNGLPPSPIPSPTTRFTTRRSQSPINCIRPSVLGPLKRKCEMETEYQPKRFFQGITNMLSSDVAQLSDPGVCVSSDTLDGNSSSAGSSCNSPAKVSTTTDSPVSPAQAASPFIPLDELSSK
UniProt Q13409, sequence (Q13409 whole entry, looked up): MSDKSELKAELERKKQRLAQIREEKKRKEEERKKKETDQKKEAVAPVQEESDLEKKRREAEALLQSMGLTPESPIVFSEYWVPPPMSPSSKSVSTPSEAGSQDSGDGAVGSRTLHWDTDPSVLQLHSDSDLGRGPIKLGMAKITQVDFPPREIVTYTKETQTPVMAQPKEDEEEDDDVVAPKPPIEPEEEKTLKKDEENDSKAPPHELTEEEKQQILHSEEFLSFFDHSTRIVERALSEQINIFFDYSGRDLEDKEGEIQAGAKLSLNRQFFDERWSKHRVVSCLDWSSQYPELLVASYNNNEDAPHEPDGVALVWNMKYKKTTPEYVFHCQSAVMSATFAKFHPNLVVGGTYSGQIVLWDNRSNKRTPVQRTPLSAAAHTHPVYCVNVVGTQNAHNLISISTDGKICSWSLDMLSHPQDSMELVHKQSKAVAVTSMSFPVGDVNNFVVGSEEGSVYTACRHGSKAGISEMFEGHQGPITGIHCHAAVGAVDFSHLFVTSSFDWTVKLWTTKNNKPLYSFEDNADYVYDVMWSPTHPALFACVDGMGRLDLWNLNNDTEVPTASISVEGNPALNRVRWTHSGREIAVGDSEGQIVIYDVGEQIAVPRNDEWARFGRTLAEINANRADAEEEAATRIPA
UniProt Q96G46, sequence (Q96G46 whole entry, looked up): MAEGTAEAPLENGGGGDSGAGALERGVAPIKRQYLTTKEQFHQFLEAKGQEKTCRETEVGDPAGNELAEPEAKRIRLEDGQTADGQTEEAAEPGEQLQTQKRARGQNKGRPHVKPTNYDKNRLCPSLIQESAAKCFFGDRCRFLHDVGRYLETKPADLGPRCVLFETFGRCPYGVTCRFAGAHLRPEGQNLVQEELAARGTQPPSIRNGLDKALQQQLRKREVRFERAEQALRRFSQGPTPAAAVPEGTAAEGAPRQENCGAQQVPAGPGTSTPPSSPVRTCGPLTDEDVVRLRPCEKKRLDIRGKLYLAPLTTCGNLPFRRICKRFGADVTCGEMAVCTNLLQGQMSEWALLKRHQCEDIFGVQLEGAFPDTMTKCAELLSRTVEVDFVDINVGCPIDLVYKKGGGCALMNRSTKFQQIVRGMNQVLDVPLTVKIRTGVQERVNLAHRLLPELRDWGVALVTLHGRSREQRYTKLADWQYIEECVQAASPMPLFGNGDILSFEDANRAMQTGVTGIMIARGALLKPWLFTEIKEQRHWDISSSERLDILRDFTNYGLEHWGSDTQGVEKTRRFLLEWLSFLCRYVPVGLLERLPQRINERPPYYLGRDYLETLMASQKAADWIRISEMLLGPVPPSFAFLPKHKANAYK
UniProt Q9NRY5, sequence (Q9NRY5 whole entry, looked up): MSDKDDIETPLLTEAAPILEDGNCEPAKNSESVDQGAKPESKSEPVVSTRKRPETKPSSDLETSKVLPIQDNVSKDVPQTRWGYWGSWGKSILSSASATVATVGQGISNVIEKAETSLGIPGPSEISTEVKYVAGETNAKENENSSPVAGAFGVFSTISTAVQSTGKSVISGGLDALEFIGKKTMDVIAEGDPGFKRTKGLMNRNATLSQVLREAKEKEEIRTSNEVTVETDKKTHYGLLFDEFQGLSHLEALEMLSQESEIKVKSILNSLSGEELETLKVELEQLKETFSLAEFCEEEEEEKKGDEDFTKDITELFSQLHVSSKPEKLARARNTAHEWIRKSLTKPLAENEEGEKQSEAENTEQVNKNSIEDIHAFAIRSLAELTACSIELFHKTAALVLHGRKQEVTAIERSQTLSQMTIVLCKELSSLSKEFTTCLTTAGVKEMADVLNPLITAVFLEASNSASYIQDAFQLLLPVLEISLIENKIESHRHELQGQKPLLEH
UniProt Q96EV8, sequence (Q96EV8 whole entry, looked up): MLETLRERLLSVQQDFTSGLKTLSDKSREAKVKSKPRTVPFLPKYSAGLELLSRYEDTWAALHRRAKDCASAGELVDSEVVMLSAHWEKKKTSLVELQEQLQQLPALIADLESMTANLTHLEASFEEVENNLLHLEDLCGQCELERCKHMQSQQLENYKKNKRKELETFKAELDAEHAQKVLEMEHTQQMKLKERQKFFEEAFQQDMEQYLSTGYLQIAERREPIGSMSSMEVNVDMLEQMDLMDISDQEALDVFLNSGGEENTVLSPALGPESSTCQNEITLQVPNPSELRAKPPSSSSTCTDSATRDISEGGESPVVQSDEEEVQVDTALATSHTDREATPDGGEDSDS
UniProt Q9UER7, sequence (Q9UER7 whole entry, looked up): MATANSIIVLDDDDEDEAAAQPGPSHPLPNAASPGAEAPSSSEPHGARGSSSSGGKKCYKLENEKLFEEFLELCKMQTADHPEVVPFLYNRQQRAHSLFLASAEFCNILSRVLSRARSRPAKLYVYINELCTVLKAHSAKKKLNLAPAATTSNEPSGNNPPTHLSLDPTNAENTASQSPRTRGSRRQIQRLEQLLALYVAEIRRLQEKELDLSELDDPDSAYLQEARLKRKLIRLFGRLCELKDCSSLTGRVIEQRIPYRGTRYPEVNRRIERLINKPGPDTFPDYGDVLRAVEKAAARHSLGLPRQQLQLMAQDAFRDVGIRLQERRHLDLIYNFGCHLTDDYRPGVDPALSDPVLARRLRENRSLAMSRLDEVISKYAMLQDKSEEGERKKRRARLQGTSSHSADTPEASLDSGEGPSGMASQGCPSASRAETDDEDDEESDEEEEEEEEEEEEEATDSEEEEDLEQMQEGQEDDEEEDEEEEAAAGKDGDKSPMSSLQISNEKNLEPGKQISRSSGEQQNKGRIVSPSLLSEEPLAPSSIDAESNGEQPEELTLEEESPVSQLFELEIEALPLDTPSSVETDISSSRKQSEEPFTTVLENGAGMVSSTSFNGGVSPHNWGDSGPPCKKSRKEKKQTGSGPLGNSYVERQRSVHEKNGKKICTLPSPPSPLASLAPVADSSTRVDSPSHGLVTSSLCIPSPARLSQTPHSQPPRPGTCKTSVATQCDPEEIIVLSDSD
UniProt P13498, sequence (P13498 whole entry, looked up): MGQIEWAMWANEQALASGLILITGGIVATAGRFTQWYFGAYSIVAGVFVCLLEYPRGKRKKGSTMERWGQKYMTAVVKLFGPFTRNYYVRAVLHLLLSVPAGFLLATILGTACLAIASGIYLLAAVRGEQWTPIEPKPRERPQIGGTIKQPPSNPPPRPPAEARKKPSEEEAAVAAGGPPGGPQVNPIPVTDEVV
UniProt Q9UBR2, sequence (Q9UBR2 whole entry, looked up): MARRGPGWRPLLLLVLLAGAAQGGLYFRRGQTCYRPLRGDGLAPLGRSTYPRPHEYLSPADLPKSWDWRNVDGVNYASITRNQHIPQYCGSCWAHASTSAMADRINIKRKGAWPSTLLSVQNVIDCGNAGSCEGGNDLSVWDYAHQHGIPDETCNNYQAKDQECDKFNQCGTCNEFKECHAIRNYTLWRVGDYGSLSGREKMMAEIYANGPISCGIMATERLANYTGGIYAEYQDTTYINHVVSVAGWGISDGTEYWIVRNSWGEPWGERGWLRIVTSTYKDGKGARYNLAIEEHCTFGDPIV

Target | log2 fold change [1] | log2 fold change [2] | log2 fold change [3] | log2 fold change [4] | log2 fold change [5] | log2 fold change [6] | log2 fold change [7] | log2 fold change [8] | log2 fold change [9] | log2 fold change [10]
FAM122A (UniProt Q96E09) | -0.096 | -0.185 | 0.027 | -0.184 | -0.054 | 0.059 | 0.024 | 0.037 | -0.059 | 0.009
ESS2 (UniProt Q96DF8) | -0.186 | -0.07 | 0.013 | -0.048 | 0.011 | 0.019 | -0.061 | -0.081 | 0.038 | 0.008
DAXX (UniProt Q9UER7) | -0.119 | -0.089 | 0.055 | -0.106 | -0.034 | 0 | 0.061 | -0.016 | 0.034 | –
DYNC1I2 isoform 5 (UniProt Q13409) | -0.071 | -0.018 | 0.015 | 0.002 | -0.012 | 0.011 | 0.003 | -0.008 | -0.038 | 0.046
FAM114A2 (UniProt Q9NRY5) | -0.094 | 0.025 | -0.035 | -0.032 | -0.083 | 0.004 | 0.001 | 0.019 | -0.002 | 0.055
ECH1 (UniProt Q13011) | 0.318 | -0.003 | -0.024 | 0.013 | 0.249 | -0.033 | 0.134 | 0.039 | -0.056 | -0.011
CTSZ (UniProt Q9UBR2) | -1.01 (active) | -0.027 | 0.028 | -0.146 | 0.054 | -0.022 | 0.058 | 0.022 | 0.052 | 0.033
CTSA (UniProt P10619) | -0.595 (active) | -0.04 | 0.052 | 0.015 | 0.112 | -0.001 | 0.019 | 0.005 | 0.16 | 0.007
DHPS (UniProt M0R1T2) | 0.081 | – | – | – | – | – | – | – | – | –
DCTPP1 (UniProt Q9H773) | -0.053 | 0.105 | 0.008 | -0.013 | 0.068 | -0.025 | 0.073 | 0.029 | 0.074 | 0.047
DTNBP1 (UniProt Q96EV8) | 0.014 | 0.004 | -0.047 | -0.027 | 0.072 | 0.016 | 0.053 | 0.036 | -0.083 | -0.081
CYBA (UniProt P13498) | -0.24 (active) | -0.06 | 0.01 | 0.034 | -0.077 | 0.026 | 0.002 | 0.004 | 0 | 0.006
FAF2 (UniProt Q96CS3) | -0.058 | -0.022 | -0.042 | -0.049 | -0.075 | 0 | 0.017 | -0.04 | -0.021 | -0.011
FAM177A1 isoform 2 (UniProt Q8N128) | -0.125 | -0.007 | -0.113 | 0.005 | -0.098 | -0.044 | 0.038 | -0.005 | -0.01 | 0.004
DUS3L (UniProt Q96G46) | -0.041 | -0.02 | -0.073 | -0.059 | -0.005 | 0.021 | -0.064 | -0.017 | 0.053 | -0.115
EED, A0A5F9ZI63 | 0.019 | -0.024 | -0.027 | 0.043 | 0.015 | -0.025 | -0.076 | -0.029 | -0.014 | -0.066
